Activity calls are given as the source filed them. How the source made its calls: active means hit-call score of the fitted dose curve at least 0.9, where 1 is the maximum; inactive means score below 0.9.

One may read the AC50 as the concentration giving half of the maximal activity seen.

Settings in all cases: mRNA level, 48 h; actives raise or lower the signal
Read-out in test [1]: Glutathione S-transferase M3 (GSTM3), GSTM3 (gene 2947)
The experiment in a line: LTEA_HepaRG_GSTM3: Life Technologies and Expression Analysis (LTEA) Assay for Glutathione S-transferase M3 (GSTM3) using HepaRG (AID 2283501). In outline: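 Expression of GSTM3 is determined by qRT-PCR in human liver HepaRG cells treated 48 h with an 8-point half-log range from 100 uM in 0.5% DMSO.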

Read-out in test [2]: Heat shock 70 kDa protein 1 (HSPA1A), gene 3303
The test is described as follows: LTEA_HepaRG_HSPA1A: Life Technologies and Expression Analysis (LTEA) Assay for Heat shock 70 kDa protein 1 (HSPA1A) using HepaRG (AID 2283502). The gist of the method:
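Cells were plated and cultured for 48 h, then switched to serum-free induction medium. Chemicals were added at eight half-log concentrations up to 100 uM for 48 h. RNA was then isolated and HSPA1A measured by qRT-PCR with bidirectional curve fitting against DMSO.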

Read-out in test [3]: Hypoxia-inducible factor 1-alpha (Homo sapiens) (UniProt Q16665)
The experiment in a line: LTEA_HepaRG_HIF1A: Life Technologies and Expression Analysis (LTEA) Assay for Hypoxia-inducible factor 1 (HIF1A) Trancription factor using HepaRG (AID 2283503). The gist of the method: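 HIF1A transcript level read by qRT-PCR (ACTB, GAPDH, POLR2A normalization) after 48 h chemical exposure of HepaRG cultures. Eight half-log concentrations, top 100 uM, 0.5% DMSO vehicle, duplicates; bidirectional curve fit against DMSO baseline.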

Read-out in test [4]: 3-Hydroxy-3-Methylglutaryl-CoA Synthase 2 (HMGCS2), HMGCS2 (gene 3158)
The test is described as follows: LTEA_HepaRG_HMGCS2: Life Technologies and Expression Analysis (LTEA) Assay for 3-Hydroxy-3-Methylglutaryl-CoA Synthase 2 (HMGCS2) using HepaRG (AID 2283504). In outline: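 This steatosis marker was read as HMGCS2 mRNA change in HepaRG cells treated 48 h with up to 100 uM chemical. Normalisation used housekeeping genes; activity in either direction was fitted relative to 0.5% DMSO vehicle.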

Read-out in a further test: HGF (gene 3082)
The test is described as follows: LTEA_HepaRG_HGF: Life Technologies and Expression Analysis (LTEA) Assay for Hepatocyte Growth Facto (HGF) using HepaRG (AID 2283505). The gist of the method:
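Using HepaRG monolayers kept in 0.5% DMSO, chemicals were tested in duplicate over eight half-log concentrations from 100 uM for 48 h. Endpoint: HGF mRNA change relative to DMSO, normalized to ACTB/GAPDH/POLR2A.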

Read-out in test [5]: Insulin Like Growth Factor 1 (IGF1), IGF1 (gene 3479)
The experiment in a line: LTEA_HepaRG_IGF1: Life Technologies and Expression Analysis (LTEA) Assay for Insulin Like Growth Factor 1 (IGF1) using HepaRG (AID 2283506). The gist of the method: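 Cells are thawed, plated and cultured 48 h, then exposed in duplicate to chemical (highest 100 uM, half-log steps, 0.5% DMSO) for another 48 h. Total RNA is analysed by Fluidigm qRT-PCR for IGF1 expression relative to vehicle.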

Read-out in test [6]: Intercellular Adhesion Molecule 1 (ICAM1), ICAM1 (gene 3383)
The test is described as follows: LTEA_HepaRG_ICAM1: Life Technologies and Expression Analysis (LTEA) Assay for Intercellular Adhesion Molecule 1 (ICAM1) using HepaRG (AID 2283507). The gist of the method:
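Using the human liver line HepaRG, compounds are tested in duplicate over 48 h at concentrations up to 100 uM. Expression is determined by TaqMan qRT-PCR, normalized to endogenous controls, and analysed relative to 0.5% DMSO vehicle.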

Read-out in test [7]: Insulin-like growth factor-binding protein 1 (IGFBP1), IGFBP1 (gene 3484)
The test is described as follows: LTEA_HepaRG_IGFBP1: Life Technologies and Expression Analysis (LTEA) Assay for Insulin-like growth factor-binding protein 1 (IGFBP1) using HepaRG (AID 2283508). The gist of the method:
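HepaRG, 48 h, 8 conc. (max 100 uM, half-log), duplicates, 0.5% DMSO. Readout: TaqMan qRT-PCR, ACTB/GAPDH/POLR2A normalisation. Fit: bidirectional vs DMSO.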

Read-out in test [8]: Interleukin 6 (IL6), IL6 (gene 3569)
The experiment in a line: LTEA_HepaRG_IL6: Life Technologies and Expression Analysis (LTEA) Assay for Interleukin 6 (IL6) using HepaRG (AID 2283509). The gist of the method:
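Changes in IL6 mRNA, up or down relative to 0.5% DMSO controls, were derived from concentration-response curves in human HepaRG cells treated for 48 h at up to 100 uM, with ACTB, GAPDH and POLR2A as normalizers.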

Read-out in test [9]: Potassium channel subfamily K member 1 (KCNK1), KCNK1 (gene 3775)
The test is described as follows: LTEA_HepaRG_KCNK1: Life Technologies and Expression Analysis (LTEA) Assay for Potassium channel subfamily K member 1 (KCNK1) using HepaRG (AID 2283511). The gist of the method:
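Human HepaRG cultures receive test chemicals for 48 h in 0.5% DMSO, top concentration 100 uM with half-log dilutions. Induction or suppression of KCNK1 mRNA relative to DMSO is derived by bidirectional fitting of qRT-PCR data.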

Read-out in test [10]: Keratin 19 (KRT19), KRT19 (gene 3880)
The test is described as follows: LTEA_HepaRG_KRT19: Life Technologies and Expression Analysis (LTEA) Assay for Keratin 19 (KRT19) using HepaRG (AID 2283512). The gist of the method: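 Readout is qRT-PCR of KRT19 mRNA, normalized to ACTB, GAPDH and POLR2A, from HepaRG cells treated 48 h with eight-point half-log dilutions topping at 100 uM. Activity in either direction is scored relative to 0.5% DMSO vehicle.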

Read-out in test [11]: JUN Transcription Factor, JUN (gene 3725)
The test is described as follows: LTEA_HepaRG_JUN: Life Technologies and Expression Analysis (LTEA) Assay for JUN Transcription Factor using HepaRG (AID 2283513). The gist of the method:
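Read-out is JUN transcript level by TaqMan qRT-PCR, normalized to ACTB, GAPDH and POLR2A, after 48 h chemical treatment of HepaRG cells. Concentration-response spanned eight half-log points up to 100 uM in 0.5% DMSO.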

Read-out in test [12]: Lipase C (LIPC), LIPC (gene 3990)
The experiment in a line: LTEA_HepaRG_LIPC: Life Technologies and Expression Analysis (LTEA) Assay for Lipase C (LIPC) using HepaRG (AID 2283514). The gist of the method: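 In this multiplexed gene-expression screen, human HepaRG cultures received test chemicals for 48 h across eight concentrations with 100 uM highest, in duplicate. Values reflect LIPC mRNA induction or suppression versus DMSO vehicle, from normalized qRT-PCR.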

Read-out in test [13]: Lipoprotein lipase (LPL), LPL (gene 4023)
The test is described as follows: LTEA_HepaRG_LPL: Life Technologies and Expression Analysis (LTEA) Assay for Lipoprotein lipase (LPL) using HepaRG (AID 2283515). In outline:
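Concentration-response testing used half-log steps from 100 uM in 0.5% DMSO on human HepaRG cells, 48 h, duplicate wells. Phenobarbital 1 mM served as induction control; LPL mRNA was normalized to ACTB, GAPDH, POLR2A.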

Read-out in test [14]: MicroRNA 122 (MIR122), gene 406906
The test is described as follows: LTEA_HepaRG_MIR122: Life Technologies and Expression Analysis (LTEA) Assay for MicroRNA 122 (MIR122) using HepaRG (AID 2283516). Further: the transcript read is the microRNA miR-122. In outline:
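Human liver HepaRG cultures receive test chemicals for 48 h at eight half-log concentrations from 100 uM. Expression is quantified by qRT-PCR with ACTB/GAPDH/POLR2A normalization and fitted bidirectionally against 0.5% DMSO.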

Read-out in test [15]: matrix metalloproteinase-10 (MMP10), MMP10 (gene 4319)
The test is described as follows: LTEA_HepaRG_MMP10: Life Technologies and Expression Analysis (LTEA) Assay for matrix metalloproteinase-10 (MMP10) using HepaRG (AID 2283517). In outline: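 In differentiated HepaRG cultures kept in 0.5% DMSO, test chemicals act for 48 h over an eight-point range with a top dose of 100 uM. Expression is then quantified by TaqMan RT-PCR against ACTB, GAPDH and POLR2A.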

Read-out in the next test: MYC, MYC (gene 4609)
The experiment in a line: LTEA_HepaRG_MYC: Life Technologies and Expression Analysis (LTEA) Assay for MYC using HepaRG (AID 2283518). In outline: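 Expression changes were scored by TaqMan qRT-PCR with ACTB, GAPDH and POLR2A normalization. Cultures in serum-free induction medium received duplicate 8-point concentration series, highest 100 uM, for 48 h; DMSO (0.5%) served as baseline.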

Read-out in test [16]: Paternally Expressed 10 (PEG10), PEG10 (gene 23089)
The experiment in a line: LTEA_HepaRG_PEG10: Life Technologies and Expression Analysis (LTEA) Assay for Paternally Expressed 10 (PEG10) using HepaRG (AID 2283520).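 On AC50: differentiated HepaRG human liver cells in serum-free induction medium with 0.5% DMSO; PEG10 transcript by qRT-PCR normalised to ACTB GAPDH and POLR2A.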 The gist of the method: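 Human HepaRG cultures are dosed for 48 h across an eight-point half-log series starting at 100 uM, with 0.5% DMSO as vehicle and baseline. Gain or loss of PEG10 transcript is measured by qRT-PCR and fitted in both directions.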

Read-out in test [17]: Interleukin 6 Receptor (IL6R), IL6R (gene 3570)
The experiment in a line: LTEA_HepaRG_IL6R: Life Technologies and Expression Analysis (LTEA) Assay for Interleukin 6 Receptor (IL6R) using HepaRG (AID 2283510). In outline:
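Cells were thawed, plated and cultured 48 h, then medium was changed to serum-free induction medium. Chemicals were added in duplicate (100 uM top, half-log steps, 0.5% DMSO) for 48 h. Lysates were analyzed by qRT-PCR for IL6R expression.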

Read-out in test [18]: matrix metalloproteinase-3 (MMP3), MMP3 (gene 4314)
The experiment in a line: LTEA_HepaRG_MMP3: Life Technologies and Expression Analysis (LTEA) Assay for matrix metalloproteinase-3 (MMP3) using HepaRG (AID 2283519). In outline:
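Human liver HepaRG cultures received chemicals (top concentration 100 uM, 0.5% DMSO) for 48 h in duplicate. MMP3 mRNA induction or loss was then assessed via TaqMan qRT-PCR with housekeeping-gene normalisation.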

Sequence of Hypoxia-inducible factor 1-alpha (Homo sapiens) (Q16665 whole entry, looked up): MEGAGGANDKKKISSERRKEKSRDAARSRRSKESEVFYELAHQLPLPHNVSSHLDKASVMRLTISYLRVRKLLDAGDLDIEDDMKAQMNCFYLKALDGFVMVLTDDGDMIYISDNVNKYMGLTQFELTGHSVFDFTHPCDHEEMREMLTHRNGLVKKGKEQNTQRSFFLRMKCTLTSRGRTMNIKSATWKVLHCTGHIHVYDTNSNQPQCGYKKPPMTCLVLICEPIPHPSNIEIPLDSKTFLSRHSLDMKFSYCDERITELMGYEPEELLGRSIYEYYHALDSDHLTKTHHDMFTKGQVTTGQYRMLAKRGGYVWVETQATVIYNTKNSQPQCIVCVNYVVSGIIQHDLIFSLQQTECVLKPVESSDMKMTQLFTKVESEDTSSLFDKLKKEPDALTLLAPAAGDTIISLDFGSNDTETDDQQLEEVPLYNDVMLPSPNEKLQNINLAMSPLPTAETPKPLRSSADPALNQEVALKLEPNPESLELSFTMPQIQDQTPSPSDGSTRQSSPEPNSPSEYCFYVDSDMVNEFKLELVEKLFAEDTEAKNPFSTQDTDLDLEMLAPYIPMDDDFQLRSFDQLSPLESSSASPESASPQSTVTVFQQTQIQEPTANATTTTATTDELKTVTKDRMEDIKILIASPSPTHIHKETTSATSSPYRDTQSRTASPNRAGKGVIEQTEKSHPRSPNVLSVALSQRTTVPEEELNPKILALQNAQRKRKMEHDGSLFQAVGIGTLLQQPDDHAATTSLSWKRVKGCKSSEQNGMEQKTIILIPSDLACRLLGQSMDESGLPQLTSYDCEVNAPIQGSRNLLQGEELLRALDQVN

On to `CCC(C)c1ccc(O)cc1` (centres undefined), for which the outcome (in test [1]; in test [2]; in [3]; in [4]; in the test with HGF (gene 3082); in test [5]) was inactive. Also, the call in [6], in test [7], in test [8], in test [9], in test [10] and in [11] was inactive. Moreover, the outcome in test [12] was “inactive”; in test [13] it was “inactive”; in [14], “inactive”; in test [15], “inactive”; in the test with MYC, MYC (gene 4609) it was “inactive”; in test [16], “inactive”.

On to `CN(C)c1ccccc1`, for which the call (in test [1]; in test [2]; in test [3]; in test [4]; with HGF (gene 3082); in test [5]) was inactive. The call in [6], in test [7], in test [17], in [9], in test [10] and in test [11] was inactive. The outcome in test [12] is “inactive”; in test [13], “inactive”; in test [14] it was “inactive”; in test [15], “inactive”; with MYC, MYC (gene 4609), “inactive”; in [18], “inactive”. Besides, in [16], the call was inactive.

In the case of `COP(=S)(OC)SCN1C(=O)c2ccccc2C1=O`, the result (in [1]; in test [2]; in [3]; in [4]; in the test with HGF (gene 3082); in test [5]) was inactive. Also, the result in test [6], in test [7], in [8], in test [9], in [11] and in test [12] was inactive. Moreover, the outcome in test [13] is “inactive”; in [14] it was “inactive”; in test [15], “inactive”; in the test with MYC, MYC (gene 4609), “inactive”; in test [18], “inactive”; in test [16], “inactive”.

For the compound `O=C(Nc1ccccc1)c1ccccc1I`, the result (in test [1]; in test [2]; in test [3]; in test [4]; in the test with HGF (gene 3082); in [6]) was inactive. Besides, the call in test [8], in test [17], in test [9], in [11], in test [13] and in test [15] was inactive. Besides, the AC50 is 19.1 µM (active) in [5]; 34.8 µM (active) in [7]; 22.6 µM (active) in test [10]; 50 µM (active) in test [12]; 50 µM (active) in [14]; 41.6 µM (active) with MYC, MYC (gene 4609). In addition, the AC50 in [16] is 31.2 µM (active).

Values taken from PubChem BioAssay (EPA / NIEHS).
